ALDH1A1 block: inhibitors of human aldehyde dehydrogenase 1A1. P00352. Potency, µM (titrated, usually from 75.3 µM), for the others: top-dose activity, negative = inhibition, most hits filed as inhibitors. Purified ALDH1A1, NADH fluorescence, propionaldehyde substrate. actives 7.3% (n = 220,000). AID 1030;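 also: potency is read from the fitted curve at half-maximal effect; plate controls were no enzyme wells and a reference inhibitor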
HPGD block: blocks human HPGD enzyme activity; P15428; purified HPGD, NADH fluorescence kinetic, PGE2 substrate; actives 4.3% (n = 150,000); Potency, µM, for the others: top-dose activity change, negative = inhibition, usual class: inhibitors; also: potency is read from the fitted curve at half-maximal effect
Target sequence (P15428 whole entry, looked up): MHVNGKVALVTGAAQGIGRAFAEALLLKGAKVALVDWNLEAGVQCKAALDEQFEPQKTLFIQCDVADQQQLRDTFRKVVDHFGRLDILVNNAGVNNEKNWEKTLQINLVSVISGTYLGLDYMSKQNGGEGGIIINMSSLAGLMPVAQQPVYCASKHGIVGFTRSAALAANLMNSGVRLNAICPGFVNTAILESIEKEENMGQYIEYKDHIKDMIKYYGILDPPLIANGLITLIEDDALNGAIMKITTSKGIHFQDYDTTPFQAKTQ
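NADH formation kinetics: reaction with 30 uM PGE2 and 1 mM NAD+ (final), 20 nM enzyme, Tris-HCl pH 8 with Tween 20, after 15 min compound preincubation at room temperature. Fluorescence change, last versus first of five reads.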
PNC assembly inh: inhibitors of perinucleolar compartment assembly; actives 3.1% (n = 140,000); activity change (PNC), negative = inhibition, % at 10 µM; PC3M PTB-GFP, PNC prevalence imaging, 16 h; hits give low values; AID 2417;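 active = readout at or below -70, meaning at least 70% loss of cells showing the perinucleolar compartment, a nuclear body marking cancer cells; inconclusive = readout between -30 and a set limit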;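 also: plate controls were DMSO wells for no effect and camptothecin positive control wells for full effect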
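Read-out is percentage of cells bearing a perinucleolar compartment, from automated 20x imaging of fixed, Hoechst-stained PC3M PTB-GFP cells. Cells were seeded 4 h, then exposed 16 h to compound (23 nl of library stock) in duplicate plates.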
Starred values were filed as active, the others as inactive; ? = inconclusive; . = no result given; [ ] = another dose, or the depositor's remark. This is a sample that favours compounds with a hit; in the whole collection about 11% have one here. Unless noted, calls follow the shape of the dose curve; as a rule, active = well fitted inhibition curve with a large enough effect (not every such curve was filed as active); inconclusive = small, poorly fitted or top-dose-only effect, or another doubt; inactive = no such curve, though single readings can be large or run the other way. Unless noted, % is scaled to controls: 0 for no effect and ±100 for the full control effect.

SMILES	ALDH1A1 block	HPGD block	PNC assembly inh
CC(C)C[C@@H](CC(=O)N[C@@H](CCCN)CC(=O)N[C@@H]1CCNC[C@H]1C(=O)N[C@H](CC(=O)N[C@@H](CCC(=O)O)CC(=O)O)CC(C)C)NC(=O)[C@@H]1CNCC[C@H]1N	?	-3%	.
Cc1ccc(S(=O)(=O)N(C)C)cc1NC(=O)CN1C(=O)NC2(CCCc3ccccc32)C1=O (stereo unspecified)	12%	-2%	?
CCC(C)c1ccc(O)c(NC(=O)c2cccnc2)c1 (stereo unspecified)	11µM*	-10%	-11
CCCCNC(=O)COC(=O)c1ccc(N(C)C)cc1	-10%	.	.
COc1ccc(NC(=O)COC(=O)c2ccc(S(=O)(=O)N(C)c3ccccc3OC)cc2)cc1OC	2%	.	.
COCC(=O)Nc1nc(-c2ccccc2)ns1	2%	-26%	76
CN(C)c1ccc(C(C#N)c2ccccc2)nn1 (stereo unspecified)	10µM*	.	.
COc1ccccc1N1CCN(C(=O)COc2cc(C)cc(C)c2)CC1	4%	.	.
CSc1nnc(CNC(=O)C23CC4CC(CC(C4)C2)C3)n1Cc1ccccc1	-10%	1%	-115*
COc1ccc(C(=O)Nc2ccc(N3CCOCC3)cc2)cc1S(=O)(=O)NC1CCCC1	4%	.	.
COC(=O)N1CCN(c2ccc(Cl)c(Cl)c2)CC1	2%	-20%	-102*
CCc1c(O)nc(SCC(=O)Nc2ccccc2C)[nH]c1=O	-1%	-3%	?
Cc1sc(NC(=O)c2ccco2)c(CN2CCN(Cc3ccccc3)CC2)c1C	28µM*	.	.
CN(C)CCCc1cc(C(=O)Nc2ccc(-c3ccncc3)cc2)ccc1O	?	-25%	.
Cc1cc(C)c(OCCOCCN(C)C)c(Br)c1	-3%	-12%	17
Cc1ccc(C)c(N2C(=O)c3ccc(C(=O)OCC(=O)c4c(N)n(C)c(=O)n(C)c4=O)cc3C2=O)c1	20µM*	-19%	48
CCC(=O)N(Cc1cc2ccc(C)cc2n2nnnc12)C1CCCCC1	5µM*	-3%	-13
CCN(CC)S(=O)(=O)c1ccc(OC)c(NC(=O)c2cccc(C)c2[N+](=O)[O-])c1	5.6µM*	.	.
CC(C)c1nnc(SCC(=O)NCc2ccco2)n1C	2%	-6%	-15
COC(=O)[C@H](Cc1ccccc1)NC(=O)Nc1ccc(C)cc1	-3%	-23%	0
CC(Sc1nc(N2CCCCC2)c2c(c1C#N)CCCC2)C(=O)O (stereo unspecified)	-4%	-15%	-117*
Cc1ccc(Nc2nnc(-c3ccc(N4CCOCC4)c([N+](=O)[O-])c3)c3ccccc23)cc1	?	-16%	?
Cc1cn(C2OC(COC(=O)c3ccccc3)C(OC(=O)c3ccccc3)C2OC(=O)c2ccccc2)c(=O)[nH]c1=O (stereo unspecified)	12%	-12%	-119*
O=C1Nc2ccccc2N(O)N1c1ccc(Cl)cc1	11%	.	.
O=C1c2ccccc2C(=O)N1CCCc1nc(-c2ccccn2)no1	-2%	-10%	-107*
SMILES	ALDH1A1 block	HPGD block	PNC assembly inh
COc1ccc(Cc2n[nH]c(=S)n2N)cc1OC	10µM*	.	.
Cc1cc(=O)c2c(O)c(O)ccc2o1	-7%	-19%	-3
COc1nc(N=C(N)N)nc2ccc(C)cc12	?	.	1
CN(C)S(=O)(=O)c1ccc(Cl)c(-c2nnc3n2CCCCC3)c1	-2%	.	.
O=Cc1ccccc1Oc1ccccc1	-9%	0%	27
CCOC(=O)C1CCCN(C(=O)COC(=O)c2ccc(C#N)cc2)C1 (stereo unspecified)	-1%	.	.
O=C(N=Nc1c(O)[nH]c2ccccc12)c1cc(NS(=O)(=O)c2cccs2)cc(NS(=O)(=O)c2cccs2)c1	3%	.	.
NC(=O)CCC(NS(=O)(=O)c1ccc(Cl)cc1)C(=O)NCc1ccccc1 (stereo unspecified)	2%	-1%	10
Cc1ccc(C(=O)/C=C/c2c[nH]c3ccccc23)cc1	25µM*	?	11
COc1ccc(CCNC(=O)CCCn2c(SCC#N)nc3ccccc3c2=O)cc1OC	-6%	-6%	-5
CCn1c(=O)c(C(=O)CN2CCN(S(=O)(=O)c3cc(C)ccc3C)CC2)c(N)n(Cc2ccccc2)c1=O	-4%	-15%	54
O=C1c2ccccc2C(=O)N1CCc1nc(-c2ccccn2)no1	0%	-7%	8
Cc1csc(NC(=O)c2cc3c(s2)-c2ccccc2OC3)n1	?	?	41
O=C(NCCCc1nc2ccccc2[nH]1)c1ccc(F)cc1	3%	.	.
CCOC(=O)c1nnn(-c2nonc2N)c1CSc1ccc(C)cc1	4.5µM*	-23%	3
NC1=C2NC=N[C@@H]2N(C/C=C\c2ccccc2)C=N1	-13%[13.5 µM]	-8%	.
Cc1cc(C)nc(-n2nc(C)cc2NC(=O)c2ccc(S(=O)(=O)N3CCOCC3)cc2)n1	16%	.	.
CCOC(=O)c1c(N)sc(C(N)=O)c1C	25µM*	?	14
COc1ccc(CNC(=S)Nc2ccc(-c3ccccc3)cc2)cc1	-17%	.	.
CC(C)CCNC(=O)CO/N=C/c1ccccc1OC(F)F	13%	.	93
Cc1ccc(O)c(-c2cc(C(=O)Nc3ccc(S(=O)(=O)Nc4nc(C)cc(C)n4)cc3)[nH]n2)c1	3%	0.89µM*	16
CCCCN(CC)CCCNC(=O)CN1C(=O)CSc2ccc(S(=O)(=O)N3CCOCC3)cc21	8%	.	.
COc1ccc(OCCSc2nnc(CC(=O)Nc3cccc(Cl)c3Cl)n2C)cc1	?	-15%	-2
CC1CC[C@@]2(C(=O)O)CCC3(C)C(=CCC4[C@]5(C)CC(O)C(O)[C@](C)(CO)C5C(O)C[C@@]43C)C2C1C (stereo partly specified)	0%	-11%	.
CN(C(=O)COc1ccc(S(=O)(=O)N2CCOCC2)cc1[N+](=O)[O-])C1CCS(=O)(=O)C1 (stereo unspecified)	13µM*	.	.
SMILES	ALDH1A1 block	HPGD block	PNC assembly inh
C=CCn1c(SCC(=O)Nc2ncc(Cc3ccc(Br)cc3)s2)nnc1-c1ccncc1	6%	-3%	74
S=c1[nH]nc(-c2cccc(Cl)c2)n1Cc1ccccc1	?	18µM*	56
COC(=O)c1c(NC(=O)CC2SC(N)=NC2=O)sc2c1CCCC2 (stereo unspecified)	25µM*	-15%	48
COc1ccc(-c2nc(CSCC(=O)NCc3ccc4c(c3)OCO4)c(C)o2)cc1	?	-10%	31
CCN(Cc1ccccc1)c1ccc(/C=C(\C#N)c2ccccn2)cc1	14µM*	.	?
CC[C@@H](C)C(NC(=O)OC(C)(C)C)c1cn([C@@H](Cc2cc3ccccc3[nH]2)C(=O)N2CCN(C(=O)OC(C)(C)C)CC2)nn1 (stereo partly specified)	-11%	.	.
CC1(C)CCC(=O)N[C@H]1CC(=O)C[C@H]1NC(=O)CCC1(C)C	4%[13.5 µM]	2%	.
Cc1ccc(C(=O)Nc2sc(C(=O)N(C)C)c(C)c2C#N)cc1	-15%	-14%	21
CCOc1ccc(C(C)=O)cc1CSc1nnc(-c2ccoc2C)n1N	22µM*	14µM*	?
C=N[C@H](C(=O)N[C@@H]1C(=O)N2[C@@H]1SC(C)(C)[C@@H]2C(=O)O)c1ccccc1	3%[20.9 µM]	?	.
Cn1c(C(=O)O)c(CC(=O)N2CCC(Cc3ccccc3)CC2)c2ccccc21	-4%	-21%	-22
O=C(O)c1ccc(Nc2ncc([N+](=O)[O-])cc2[N+](=O)[O-])cc1	-11%	.	.
COc1ccccc1/C=C/C(=O)c1c2c(c(C)[nH]c1=O)CCCC2	-6%	-12%	-29
O=C(Nc1ccc2c(c1)CCC2)Nc1ccc2c(c1)OCO2	5%	.	.
NC(=O)c1ncn(C2OC(CO)C(O)C2O)c1N (stereo unspecified)	0%	-14%	.
O=S(=O)(CC(O)COc1ccccc1Cl)c1ccccc1 (stereo unspecified)	8%	-3%	-15

High-throughput results from PubChem.
